For 21 molecules, outcome and AC50 results are on record in PubChem BioAssay (EPA / NIEHS).

In general, AC50 refers to the concentration at which the activity in the assay is half-maximal.

Calls of active or inactive are those of the source. How the source made its calls: active means hit-call score of the fitted dose curve at least 0.9, where 1 is the maximum; inactive means score below 0.9.

The nature of this test: BSK_BT_Bcell_Proliferation: Viability Assessment in the BioMAP Diversity Plus: BT Assay for B cell Proliferation (AID 2284227). To be noted: primary human B cells with PBMC. The gist of the method: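 SRB-based protein staining (0.1% SRB after 10% TCA fixation, 560 nm) quantifies proliferation in human B cells co-cultured with PBMC, 72 h post-dosing, with signal gain scored relative to DMSO negative control.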
`CCCCN(CCCC)C(=S)[S-].CCCCN(CCCC)C(=S)[S-].[Ni+2]`: the result was inactive.
For `Cc1ccc2nc3sc(=O)sc3nc2c1`, the AC50 is 5 µM (active).
In the case of `CCOP(=S)(OCC)OP(=S)(OCC)OCC`, the result was inactive.
For the molecule `Oc1cccc(-c2ccccc2)c1`, the outcome was inactive.
For `CCOP(=O)(OCC)SCCSCC`, the result was inactive.
The same measure, in the same setting: for `Oc1ccc(Cc2ccc(O)cc2)cc1` the value was “inactive”.
Turning to `O=C1C=CC(=O)c2ccccc21`, the AC50 is 0.825 µM (active).
`O=S(=O)(c1ccc(Cl)cc1)c1cc(Cl)c(Cl)cc1Cl`: the AC50 was 30.1 µM (active).
Consider `OC(Cc1ccccc1Cl)(Cn1[nH]cnc1=S)C1(Cl)CC1` (stereo unspecified), for which the outcome was inactive.
`COCC(=O)N(c1c(C)cccc1C)[C@H](C)C(=O)OC`: the outcome was inactive.
Consider `O=[N+]([O-])c1cccc2ccccc12`, for which the outcome was inactive.
Take `Nc1c(Oc2ccccc2)cc(O)c2c1C(=O)c1ccccc1C2=O`: the outcome was inactive.
Take `Cc1ccccc1OP(=O)(Oc1ccccc1C)Oc1ccccc1C`: the AC50 was 34.4 µM (active).
`O=C(O)COc1cc(Cl)c(Cl)cc1Cl`: the outcome was inactive.
Consider `CC1(C)[C@H](C(=O)O[C@H](C#N)c2cccc(Oc3ccccc3)c2)[C@@H]1/C=C(\Cl)C(F)(F)F`, for which the result was inactive.
As to `Cc1cc(Cl)ccc1N`, the outcome was inactive.
Turning to `CCOC(=O)C(SP(=S)(OC)OC)c1ccccc1` (stereo unspecified), the result was inactive.
The same measure, in the same setting: for `CCN(CC)C(=O)C(Cl)=C(C)OP(=O)(OC)OC` the value was “inactive”; for `Oc1c(Br)cc(Br)cc1Br`, “inactive”.
`NC(=O)CCl`: the outcome was inactive.
Turning to `c1ccc2sc(SNC3CCCCC3)nc2c1`, the AC50 is 29.3 µM (active).
